# The list shows a part of the results. The true hit rate is not given.
# B1: HC767 (peptide)
# chain: CANSSPPVVPAGNASASA
# B2: HC1169 (peptide)
# chain: CAGVWRVDGIAGNASASA
# B3: HC1961 (peptide)
# chain: CANCTTPCSGAGNASASA
# B4: FS-1953 (peptide)
# chain: CARHARNVDRAGNASASA
# B5: HC1167 (peptide)
# chain: CARGYKGVWRAGNASASA
# B6: FS-3155 (peptide)
# chain: CARHARQASEAGNASASA
# B7: FS-2356 (peptide)
# chain: CARPAREVDRAGNASASA
# B8: FS-2469 (peptide)
# chain: CARVARTVDRAGNASASA
# B9: FS-2210 (peptide)
# chain: CARHARFGKKAGNASASA
# B10: NG5 (peptide)
# chain: CAMKYEIASEAGNASASA
# B11: FS-1716 (peptide)
# chain: CARHRKNVDRAGNASASA
# B12: HC1859 (peptide)
# chain: CATPPCSGSWAGNASASA
# B13: HC522 (peptide)
# chain: CAFLLLADARAGNASASA
# B14: HC972 (peptide)
# chain: CAPLLYRLGAAGNASASA
# B15: HC1440 (peptide)
# chain: CAMAKNEVFCAGNASASA
# B16: HC312 (peptide)
# chain: CAGCNCSIYPAGNASASA
# B17: FS-1537 (peptide)
# chain: CAIVARNHRDAGNASASA
# B18: FS-805 (peptide)
# chain: CAITARYHRDAGNASASA
# B19: FS-1604 (peptide)
# chain: CAPWNRKNRQAGNASASA
# B20: HC1913 (peptide)
# chain: CATTPCSGRWAGNASASA
# B21: FS-1456 (peptide)
# chain: CAGKRRSRRQAGNASASA
# B22: FS-1400 (peptide)
# chain: CARKPKRKRWAGNASASA
# B23: FS-1261 (peptide)
# chain: CARKPRVKRPAGNASASA
# B24: FS-1337 (peptide)
# chain: CAHKHRSNRQAGNASASA
# B25: FS-193 (peptide)
# chain: CASKRRDKRWAGNASASA
# B26: FS-3138 (peptide)
# chain: CASSRRDSSWAGNASASA
# B27: HC1151 (peptide)
# chain: CAWDWICEVLAGNASASA
# B28: HC847 (peptide)
# chain: CAIPFYGKAIAGNASASA
# B29: HC1628 (peptide)
# chain: CAGGRAAICGAGNASASA
# B30: HC1563 (peptide)
# chain: CATRDPTTPLAGNASASA
# B31: HC1601 (peptide)
# chain: CAPIIQRLHGAGNASASA
# B32: HC2161 (peptide)
# chain: CANVVTSTWVAGNASASA
# B33: FS-1412 (peptide)
# chain: CASKRRSRRQAGNASASA
# B34: FS-1487 (peptide)
# chain: CASKRRARRQAGNASASA
# B35: FS-698 (peptide)
# chain: CANVVRARRQAGNASASA
# B36: HC1417 (peptide)
# chain: CAPPHSAKSKAGNASASA
# B37: HC1930 (peptide)
# chain: CATTPCSGSVAGNASASA
# B38: HC194 (peptide)
# chain: CAKARRPEGRAGNASASA
# B39: HC888 (peptide)
# chain: CANTCVTQTVAGNASASA
# B40: HC1054 (peptide)
# chain: CAIASLMAFTAGNASASA
# B41: FS-3107 (peptide)
# chain: CARTKRLAIFAGNASASA
# B42: FS-2190 (peptide)
# chain: CARTKRSAFFAGNASASA
# B43: FS-1976 (peptide)
# chain: CARTKRYFAKAGNASASA
# B44: FS-2313 (peptide)
# chain: CARTKRDYDFAGNASASA
# B45: FS-2314 (peptide)
# chain: CARTKRLTAQAGNASASA
# B46: DV6 (peptide)
# chain: CAGLKRGGAKAGNASASA
# B47: FS-1689 (peptide)
# chain: CARDDRSTSFAGNASASA
# B48: FS-2823 (peptide)
# chain: CARTKKAKMKAGNASASA
# Target: furin, P09958
# Sequence (P09958 whole entry): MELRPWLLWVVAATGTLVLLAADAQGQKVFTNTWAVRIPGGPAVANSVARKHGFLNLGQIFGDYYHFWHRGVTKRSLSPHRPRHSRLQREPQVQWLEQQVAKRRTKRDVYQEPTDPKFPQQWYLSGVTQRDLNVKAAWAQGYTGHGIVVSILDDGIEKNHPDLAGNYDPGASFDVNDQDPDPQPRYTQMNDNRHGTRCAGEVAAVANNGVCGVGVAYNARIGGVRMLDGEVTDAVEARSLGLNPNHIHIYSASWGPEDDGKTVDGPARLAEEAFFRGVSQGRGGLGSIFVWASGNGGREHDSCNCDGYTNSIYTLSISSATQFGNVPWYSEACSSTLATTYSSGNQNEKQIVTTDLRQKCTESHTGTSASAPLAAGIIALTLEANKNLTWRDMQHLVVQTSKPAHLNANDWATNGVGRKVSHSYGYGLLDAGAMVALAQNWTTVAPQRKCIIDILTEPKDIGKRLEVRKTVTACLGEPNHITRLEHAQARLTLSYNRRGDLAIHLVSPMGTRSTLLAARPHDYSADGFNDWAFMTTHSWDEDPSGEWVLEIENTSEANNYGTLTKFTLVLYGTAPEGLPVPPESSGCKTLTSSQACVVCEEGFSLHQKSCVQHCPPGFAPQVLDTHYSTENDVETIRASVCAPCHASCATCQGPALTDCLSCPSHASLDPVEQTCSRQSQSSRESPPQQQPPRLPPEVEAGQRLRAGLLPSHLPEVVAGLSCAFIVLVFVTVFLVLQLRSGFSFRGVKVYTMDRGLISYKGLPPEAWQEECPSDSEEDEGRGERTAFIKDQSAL
# Assay: furin cleavage Z-score vs untreated control; higher = more cleavage, active = 3.5 or more, inactive = 1 or less, 8 variable residues between constant flanks
# Outline: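 Reactions of 0.01 ml ran for 7.5, 15 or 30 min in 50 mM HEPES pH 7.5 with CaCl2 and NaCl, at 1:10 enzyme:substrate. In them, purified furin acted on bead-held 8-mer peptides fused to a cDNA oligonucleotide. The cleavage Z-score was obtained by lowess-adjusting log sequencing counts of released DNA against furin-free reactions and scaling by median absolute deviation.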
Sequence,furin cleavage Z-score (7.5 min),furin cleavage Z-score (15 min),furin cleavage Z-score (30 min)
B1,-0.356 (inactive),1.59,-0.293 (inactive)
B2,-0.937 (inactive),0.416 (inactive),-0.826 (inactive)
B3,-0.578 (inactive),-3.89 (inactive),1.28
B4,6.92 (active),10.7 (active),9.36 (active)
B5,0.51 (inactive),0.617 (inactive),-0.00561 (inactive)
B6,1.74,4.48 (active),5.03 (active)
B7,5.34 (active),5.29 (active),4.96 (active)
B8,5.8 (active),7.75 (active),8.43 (active)
B9,0.851 (inactive),-1.52 (inactive),1.21
B10,-0.26 (inactive),-1.67 (inactive),0.146 (inactive)
B11,-0.386 (inactive),1.53,1.32
B12,-0.56 (inactive),-0.533 (inactive),-0.721 (inactive)
B13,-0.934 (inactive),-0.696 (inactive),-0.66 (inactive)
B14,0.619 (inactive),-1.01 (inactive),0.0559 (inactive)
B15,0.471 (inactive),0.162 (inactive),0.531 (inactive)
B16,0.264 (inactive),-0.894 (inactive),0.418 (inactive)
B17,4.29 (active),3.17,2.88
B18,2.27,3.38,4.17 (active)
B19,-0.25 (inactive),0.846 (inactive),3.14
B20,-1.94 (inactive),0.288 (inactive),-0.595 (inactive)
B21,9.9 (active),10.6 (active),6.67 (active)
B22,8.47 (active),10.9 (active),7.59 (active)
B23,1.31,0.832 (inactive),1.57
B24,1.05,3.88 (active),1.67

Sequence,furin cleavage Z-score (7.5 min),furin cleavage Z-score (15 min),furin cleavage Z-score (30 min)
B25,8.33 (active),9.38 (active),9.36 (active)
B26,-0.452 (inactive),-0.483 (inactive),-0.978 (inactive)
B27,-0.473 (inactive),1.19,1.97
B28,-0.737 (inactive),-1.38 (inactive),0.0496 (inactive)
B29,-1.4 (inactive),-1.23 (inactive),-0.629 (inactive)
B30,0.197 (inactive),-2.67 (inactive),-1.41 (inactive)
B31,-1.06 (inactive),-0.433 (inactive),-1.21 (inactive)
B32,-0.344 (inactive),0.91 (inactive),0.172 (inactive)
B33,8.55 (active),8.01 (active),5.96 (active)
B34,7.99 (active),8.93 (active),6.94 (active)
B35,12.8 (active),12 (active),10.3 (active)
B36,-1.76 (inactive),-0.582 (inactive),-0.397 (inactive)
B37,0.2 (inactive),0.581 (inactive),1.22
B38,-0.782 (inactive),-1.19 (inactive),-0.268 (inactive)
B39,-0.737 (inactive),-1.07 (inactive),-1.56 (inactive)
B40,-0.654 (inactive),-1.12 (inactive),0.0832 (inactive)
B41,3.35,5.86 (active),5.79 (active)
B42,7.39 (active),8.86 (active),9.07 (active)
B43,0.407 (inactive),1.7,4.11 (active)
B44,5.48 (active),7.94 (active),9.08 (active)
B45,-0.31 (inactive),0.417 (inactive),1.3
B46,0.716 (inactive),0.513 (inactive),-0.692 (inactive)
B47,1.2,-0.677 (inactive),2.85
B48,-1.45 (inactive),-0.415 (inactive),-0.644 (inactive)

# Reference: the supplement of paper PMC3545927
